{"source": "PubChem BioAssay AID1347041", "about": "(National Center for Advancing Translational Sciences (NCATS), 2019)", "note": "Out of some 480,000 compounds screened, about 740 (0.15%) were called active. Shown is part of a subset that was picked to be rich in actives. Unmarked numbers belong to inactive results. No stated cut-off is given here; in the data, active means activity change below about -30%; inconclusive means mostly about -25% to -30%; inactive means weaker than that."}
{"target": "L-lactate dehydrogenase A chain (Homo sapiens) (UniProt P00338)", "test": "qHTS assay for inhibitors of human lactate dehydrogenase;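 further: values are at about 110 or 230 µM; plate controls were DMSO wells for no effect and wells without enzyme for full effect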", "details": "purified LDHA, NADH/diaphorase-resazurin fluorescence; hits give low values", "source_text": "LDH is a key glycolytic enzyme that catalyzes the final step in the glycolytic pathway, reducing pyruvate to lactate and regenerating NAD+ equivalents necessary for continued glycolysis. LDHA has been linked to the carcinogenesis and malignancy in numerous forms of cancers and many other diseases. Consequently, both pharma and academia have invested in significant research efforts to identify small molecule therapeutics. Such attempts have been stalled or abandoned due to limited success in discovering potent and drug-like inhibitors that can be utilized to validate LDHA in vivo as a drug target, a necessary step toward advancing such a molecule towards the clinic Towards this goal we designed and performed a quantitative high-throughput screening (qHTS) campaign to discover novel compounds that are potent inhibitors of LDHA enzyme activity and cancer cell line growth.\nThe assay was optimized to 1536-well plates. Briefly, 3 µL of human lactate dehydrogenase 5 (#A38558H, Meridian Life Science, Inc., Memphis, TN) in LDH assay buffer (200 mM Tris HCl pH 7.4, 100 microM EDTA and 0.01% Tween-20) was added to a black solid bottom 1536-well assay plate (Greiner Bio-One) using a BioRAPTR FRD dispenser (Beckman Coulter, Brea, CA). A 1536-well pintool dispenser outfitted with 20 nL pins (Wako Automation, San Diego, CA) was used to transfer 23 nL of DMSO-solubilized compound (both library and vehicle controls) to each 1536-well assay plate. Following compound transfer, 1 µL of substrate solution containing NADH and sodium pyruvate (Sigma-Aldrich, St. Louis, MO) in LDH assay buffer was dispensed via BioRAPTR FRD to initiate the reaction. Final concentrations in the 4 microL reaction volume were 2 nM LDHA enzyme, 0.06 mM NADH and 0.2 mM sodium pyruvate. Following a 5 minute incubation period at room temperature, 1 µL of detection reagent (C. kluyveri diaphorase (Sigma-Aldrich) and resazurin sodium salt (Sigma-Aldrich) in LDH assay buffer) was added to a total volume of 5 µL. Final concentrations of detection reagents were 0.133 mg/mL diaphorase and 37 µM resazurin. Plates were immediately transferred to a ViewLux microplate imager (PerkinElmer, Waltham, MA), and any resulting resorufin fluorescence was measured (ex540, em590 nm) at 0 and 20 minutes. Fluorescence was normalized using enzyme-free and DMSO-treated control wells on each plate."}
{"compound": "O=C(O)COc1ccccc1/C=C1\\C(=O)NC(=O)N(CCC2=CCCCC2)C1=O", "activity change": "-34.5% (active)"}
{"compound": "ClCc1cccnc1", "activity change": "-7.12%"}
{"compound": "COC(=O)C(O)(c1ccc(N(C)C(=O)O/N=C(/C)Cl)cc1)C(F)(F)F", "note": "(stereo not given)", "activity change": "1.08%"}
{"compound": "O=C(COc1ccc2c(=O)c(-c3ccccc3)coc2c1)N1CCN(CCO)CC1", "activity change": "3.12%"}
{"compound": "N/C(=N\\N=C\\c1ccco1)N[N+](=O)[O-]", "activity change": "6.01%"}
{"compound": "COc1cc(-c2c(C#N)c(N)nc3c2c(=O)nc2sccn23)ccc1OCc1ccccc1C", "activity change": "6.76%"}
{"compound": "CCN1CCN(C(=O)COc2ccc3c(=O)c(Oc4ccccc4)c(C)oc3c2)CC1", "activity change": "-13.1%"}
{"compound": "COc1ccccc1N=C1SCCCN1C", "activity change": "-34.1% (active)"}
{"compound": "C=CCN1C(=O)NC(=O)/C(=C/c2ccc(OCC(=O)Nc3ccc(C)cc3)cc2)C1=O", "activity change": "-1.94%"}
{"compound": "CCOC(=O)C1=C(N)OC(C)=C(C(=O)OC(C)C)C12C(=O)Nc1ccc(Br)cc12", "note": "(stereo not given)", "activity change": "12.9%"}
{"compound": "Cc1[nH]nc2c1C(c1ccc(C(=O)O)cc1)SCC(=O)N2", "note": "(stereo not given)", "activity change": "4.1%"}
{"compound": "C[N+]12CN3CN(CN(C3)C1)C2", "activity change": "-52.1% (active)"}
{"compound": "Cc1nc(CN2CCNCC2)cs1", "activity change": "0.726%"}
{"compound": "Cc1c(-c2ccc(Br)cc2)c(=O)oc2ccc(OC(=O)N(C)C)cc12", "activity change": "8.34%"}
{"compound": "Cc1ccc(C2(O)CC(C)N(C)CC2C)c(C)c1", "note": "(stereo not given)", "activity change": "1.58%"}
